Common to all, as to experiment: DAPPL (digital affinity profiling via proximity ligation, sequencing); 10 mM Tris-HCl pH 7.5, 50 mM NaCl, 1 mM DTT, 4% glycerol, room temperature, 30 min; GST-TFs on glutathione beads, 16-mer random dsDNA library, 0.1% formaldehyde crosslink after washing; high values mean tight binding
In experiment [1] the target is T1, FLI1 (Homo sapiens, UniProt Q01543 1-452).
T1 sequence: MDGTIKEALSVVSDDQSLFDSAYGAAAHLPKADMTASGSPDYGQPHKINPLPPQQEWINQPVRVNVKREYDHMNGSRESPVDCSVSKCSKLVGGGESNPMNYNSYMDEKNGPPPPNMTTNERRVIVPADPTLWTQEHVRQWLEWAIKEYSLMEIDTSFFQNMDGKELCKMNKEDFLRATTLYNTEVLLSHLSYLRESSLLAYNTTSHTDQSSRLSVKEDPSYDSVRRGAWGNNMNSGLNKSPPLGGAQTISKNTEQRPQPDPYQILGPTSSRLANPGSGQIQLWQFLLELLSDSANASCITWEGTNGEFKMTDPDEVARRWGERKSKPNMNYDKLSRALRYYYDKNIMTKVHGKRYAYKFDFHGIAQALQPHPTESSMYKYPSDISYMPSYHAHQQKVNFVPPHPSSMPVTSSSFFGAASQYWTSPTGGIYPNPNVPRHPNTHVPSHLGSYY
Conditions: protein: recombinant; tags: N-terminal GST; dsDNA, one strand shown. A digest of the protocol:
(§1)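 The binding signal reported is, for every hexamer, its read frequency for a factor over its read frequency for the tag-only sample. Reads came from pools of yeast-expressed, GST-fused human transcription factors on glutathione beads, barcoded with DNA and mixed with that sample, which were incubated with 200 nmole of a random double-stranded 16-mer DNA library in Tris/NaCl/DTT/glycerol buffer at room temperature for 30 min. After washing, the pools were crosslinked with 0.1% formaldehyde, proximity-ligated with BsaI/T4 ligase for 1 h at 37 °C, PCR-amplified and sequenced on an Illumina NextSeq500.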

For experiment [2], the target named is T2, ELK1 (Homo sapiens, UniProt P19419 1-428).
T2 sequence: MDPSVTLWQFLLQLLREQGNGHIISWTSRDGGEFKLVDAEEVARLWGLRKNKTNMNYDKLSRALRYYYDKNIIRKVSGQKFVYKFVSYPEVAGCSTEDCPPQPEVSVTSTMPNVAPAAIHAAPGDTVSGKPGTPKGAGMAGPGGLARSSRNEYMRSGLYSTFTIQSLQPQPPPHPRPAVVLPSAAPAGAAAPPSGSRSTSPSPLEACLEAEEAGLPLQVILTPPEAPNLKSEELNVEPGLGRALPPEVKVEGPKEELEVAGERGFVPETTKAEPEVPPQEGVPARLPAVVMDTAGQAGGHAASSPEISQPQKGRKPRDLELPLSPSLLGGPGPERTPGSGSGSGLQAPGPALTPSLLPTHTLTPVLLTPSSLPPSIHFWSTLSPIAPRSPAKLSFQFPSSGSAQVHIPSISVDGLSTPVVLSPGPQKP
Conditions: protein: recombinant; tags: N-terminal GST; dsDNA, one strand shown. A digest of the protocol:
as §1

Experiment [3] has as its target T3, GABPA (Homo sapiens, UniProt Q06546 1-454).
T3 sequence: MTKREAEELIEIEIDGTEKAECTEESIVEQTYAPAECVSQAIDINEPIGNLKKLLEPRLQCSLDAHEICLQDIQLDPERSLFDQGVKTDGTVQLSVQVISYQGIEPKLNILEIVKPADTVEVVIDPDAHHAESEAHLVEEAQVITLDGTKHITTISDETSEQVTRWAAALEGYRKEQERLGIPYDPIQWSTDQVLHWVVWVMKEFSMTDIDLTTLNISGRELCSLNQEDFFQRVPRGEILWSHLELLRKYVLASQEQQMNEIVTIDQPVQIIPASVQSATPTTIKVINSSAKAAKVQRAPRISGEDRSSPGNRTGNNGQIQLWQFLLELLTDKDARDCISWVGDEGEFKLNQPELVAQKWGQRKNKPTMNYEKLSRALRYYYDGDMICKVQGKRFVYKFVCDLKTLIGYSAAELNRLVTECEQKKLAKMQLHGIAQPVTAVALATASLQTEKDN
To be noted: protein: recombinant; tags: N-terminal GST; dsDNA, one strand shown. A digest of the protocol: as §1

The target of experiment [4] is T4, ERG (Homo sapiens, UniProt P11308 1-479).
T4 sequence: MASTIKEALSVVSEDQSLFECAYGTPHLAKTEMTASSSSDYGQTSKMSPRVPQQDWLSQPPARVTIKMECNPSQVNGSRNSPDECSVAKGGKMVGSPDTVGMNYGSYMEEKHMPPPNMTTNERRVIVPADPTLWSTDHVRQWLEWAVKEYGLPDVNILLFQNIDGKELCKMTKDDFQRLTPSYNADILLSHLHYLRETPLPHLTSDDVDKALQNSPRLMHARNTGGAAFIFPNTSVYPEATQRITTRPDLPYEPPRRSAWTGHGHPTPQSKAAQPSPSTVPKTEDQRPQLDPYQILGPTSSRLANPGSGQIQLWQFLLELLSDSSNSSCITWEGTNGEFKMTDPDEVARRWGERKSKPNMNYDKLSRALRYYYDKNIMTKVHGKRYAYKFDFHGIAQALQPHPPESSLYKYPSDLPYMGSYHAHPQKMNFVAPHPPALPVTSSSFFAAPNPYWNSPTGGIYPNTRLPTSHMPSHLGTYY
To be noted: protein: recombinant; tags: N-terminal GST; dsDNA, one strand shown. A digest of the protocol:
as §1

The target in experiment [5] is ELF1 (Homo sapiens, UniProt P32519 1-619). To be noted: protein: recombinant; tags: N-terminal GST; dsDNA, one strand shown. The gist of the method: as §1
In experiment [6] the target is T5, EHF (Homo sapiens, UniProt Q9NZC4 1-300).
T5 sequence: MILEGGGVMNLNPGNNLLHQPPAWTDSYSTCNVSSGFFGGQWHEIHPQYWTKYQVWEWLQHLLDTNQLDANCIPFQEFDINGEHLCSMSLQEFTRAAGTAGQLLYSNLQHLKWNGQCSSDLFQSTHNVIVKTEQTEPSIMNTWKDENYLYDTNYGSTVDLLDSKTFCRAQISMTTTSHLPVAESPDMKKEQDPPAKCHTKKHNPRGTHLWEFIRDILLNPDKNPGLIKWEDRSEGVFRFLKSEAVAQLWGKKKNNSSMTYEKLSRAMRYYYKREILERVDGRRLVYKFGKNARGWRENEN
Conditions: protein: recombinant; tags: N-terminal GST; dsDNA, one strand shown. The gist of the method:
as §1

Experiment [7] concerns the target SPI1 (Homo sapiens, UniProt P17947 1-270). To be noted: protein: recombinant; tags: N-terminal GST; dsDNA, one strand shown. A digest of the protocol: as §1
The target of experiment [8] is SPIB (Homo sapiens, UniProt Q01892 1-262). To be noted: protein: recombinant; tags: N-terminal GST; dsDNA, one strand shown. A digest of the protocol: as §1
Experiment [9] concerns the target T6, ELK3 (Homo sapiens, UniProt P41970 1-407).
T6 sequence: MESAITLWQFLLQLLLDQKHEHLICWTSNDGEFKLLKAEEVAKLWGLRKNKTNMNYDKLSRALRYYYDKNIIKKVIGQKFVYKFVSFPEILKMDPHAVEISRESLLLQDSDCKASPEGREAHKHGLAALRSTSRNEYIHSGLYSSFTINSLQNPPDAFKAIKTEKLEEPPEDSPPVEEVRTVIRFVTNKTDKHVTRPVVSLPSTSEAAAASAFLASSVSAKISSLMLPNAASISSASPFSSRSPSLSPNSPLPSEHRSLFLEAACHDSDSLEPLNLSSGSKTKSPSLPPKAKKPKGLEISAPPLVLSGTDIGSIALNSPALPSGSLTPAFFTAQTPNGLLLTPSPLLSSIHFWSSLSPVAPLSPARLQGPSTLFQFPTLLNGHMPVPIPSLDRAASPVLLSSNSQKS
Conditions: protein: recombinant; tags: N-terminal GST; dsDNA, one strand shown. The gist of the method: as §1

Experiment [10] concerns the target T7, FEV (Homo sapiens, UniProt Q99581 1-238).
T7 sequence: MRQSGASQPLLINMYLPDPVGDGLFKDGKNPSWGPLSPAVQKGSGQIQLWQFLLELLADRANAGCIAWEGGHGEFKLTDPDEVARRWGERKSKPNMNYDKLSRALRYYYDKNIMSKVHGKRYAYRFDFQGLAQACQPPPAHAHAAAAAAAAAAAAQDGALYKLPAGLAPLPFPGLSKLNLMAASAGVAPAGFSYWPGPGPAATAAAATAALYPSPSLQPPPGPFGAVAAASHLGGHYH
To be noted: protein: recombinant; tags: N-terminal GST; dsDNA, one strand shown. The gist of the method:
as §1

Experiment [11] addresses ETV5 (Homo sapiens, UniProt P41161 1-510). Conditions: protein: recombinant; tags: N-terminal GST; dsDNA, one strand shown. The gist of the method: as §1
The target of experiment [12] is HSF1 (Homo sapiens, UniProt Q00613 1-529). Conditions: protein: recombinant; tags: N-terminal GST; chain copies: 3; dsDNA, one strand shown. A digest of the protocol: as §1
For experiment [13], the target named is T8, SPIC (Homo sapiens, UniProt Q8N5J4 1-248).
T8 sequence: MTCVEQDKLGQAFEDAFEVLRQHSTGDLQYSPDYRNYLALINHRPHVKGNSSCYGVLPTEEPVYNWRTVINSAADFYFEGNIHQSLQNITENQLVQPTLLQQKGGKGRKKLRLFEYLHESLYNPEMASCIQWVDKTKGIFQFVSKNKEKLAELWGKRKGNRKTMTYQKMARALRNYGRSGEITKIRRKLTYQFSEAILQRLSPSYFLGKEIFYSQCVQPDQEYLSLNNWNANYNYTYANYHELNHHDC
To be noted: protein: recombinant; tags: N-terminal GST; dsDNA, one strand shown. The gist of the method: as §1

The target of experiment [14] is ELF4 (Homo sapiens, UniProt Q99607 1-663). To be noted: protein: recombinant; tags: N-terminal GST; dsDNA, one strand shown. The gist of the method: as §1
Experiment [15] deals with T9, ELK4 (Homo sapiens, UniProt P28324-2 1-405).
T9 sequence: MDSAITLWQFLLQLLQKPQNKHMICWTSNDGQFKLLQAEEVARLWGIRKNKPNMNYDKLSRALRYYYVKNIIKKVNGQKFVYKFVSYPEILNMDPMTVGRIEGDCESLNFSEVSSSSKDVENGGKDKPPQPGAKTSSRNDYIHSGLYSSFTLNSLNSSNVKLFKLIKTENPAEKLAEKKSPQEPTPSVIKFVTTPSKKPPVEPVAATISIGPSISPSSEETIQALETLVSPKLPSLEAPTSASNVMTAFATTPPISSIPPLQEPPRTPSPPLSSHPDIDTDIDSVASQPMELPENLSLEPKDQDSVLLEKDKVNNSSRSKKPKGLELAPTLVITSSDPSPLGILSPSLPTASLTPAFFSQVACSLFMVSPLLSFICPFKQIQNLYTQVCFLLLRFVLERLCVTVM
Conditions: protein: recombinant; tags: N-terminal GST; dsDNA, one strand shown. The gist of the method: as §1

In experiment [16] the target is T10, ELF3 (Homo sapiens, UniProt P78545 1-371).
T10 sequence: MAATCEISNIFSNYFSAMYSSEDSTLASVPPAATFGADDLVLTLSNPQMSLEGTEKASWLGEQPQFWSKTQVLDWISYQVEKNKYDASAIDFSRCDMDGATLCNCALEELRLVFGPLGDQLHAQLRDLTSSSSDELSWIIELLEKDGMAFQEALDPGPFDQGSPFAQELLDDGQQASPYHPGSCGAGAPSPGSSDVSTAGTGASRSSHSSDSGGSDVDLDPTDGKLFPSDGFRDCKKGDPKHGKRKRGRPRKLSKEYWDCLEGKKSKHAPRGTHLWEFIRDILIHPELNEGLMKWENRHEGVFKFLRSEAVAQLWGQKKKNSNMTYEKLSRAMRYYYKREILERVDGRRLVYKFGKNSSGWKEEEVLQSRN
To be noted: protein: recombinant; tags: N-terminal GST; dsDNA, one strand shown. A digest of the protocol:
as §1

Experiment [17] deals with CRX (Homo sapiens, UniProt O43186 1-299). To be noted: protein: recombinant; tags: N-terminal GST; dsDNA, one strand shown. A digest of the protocol: as §1
The target of experiment [18] is ETV1 (Homo sapiens, UniProt P50549 1-477). To be noted: protein: recombinant; tags: N-terminal GST; dsDNA, one strand shown. A digest of the protocol:
as §1

Chain of SPIB (Q01892 whole entry): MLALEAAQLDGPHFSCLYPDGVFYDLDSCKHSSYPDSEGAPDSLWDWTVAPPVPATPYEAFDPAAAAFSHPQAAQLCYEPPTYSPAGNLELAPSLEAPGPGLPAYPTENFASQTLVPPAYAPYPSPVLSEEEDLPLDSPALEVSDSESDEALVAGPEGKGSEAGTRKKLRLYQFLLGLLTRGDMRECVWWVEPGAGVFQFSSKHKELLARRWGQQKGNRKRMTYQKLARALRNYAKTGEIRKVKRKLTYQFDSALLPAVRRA
Chain of ETV5 (P41161 whole entry): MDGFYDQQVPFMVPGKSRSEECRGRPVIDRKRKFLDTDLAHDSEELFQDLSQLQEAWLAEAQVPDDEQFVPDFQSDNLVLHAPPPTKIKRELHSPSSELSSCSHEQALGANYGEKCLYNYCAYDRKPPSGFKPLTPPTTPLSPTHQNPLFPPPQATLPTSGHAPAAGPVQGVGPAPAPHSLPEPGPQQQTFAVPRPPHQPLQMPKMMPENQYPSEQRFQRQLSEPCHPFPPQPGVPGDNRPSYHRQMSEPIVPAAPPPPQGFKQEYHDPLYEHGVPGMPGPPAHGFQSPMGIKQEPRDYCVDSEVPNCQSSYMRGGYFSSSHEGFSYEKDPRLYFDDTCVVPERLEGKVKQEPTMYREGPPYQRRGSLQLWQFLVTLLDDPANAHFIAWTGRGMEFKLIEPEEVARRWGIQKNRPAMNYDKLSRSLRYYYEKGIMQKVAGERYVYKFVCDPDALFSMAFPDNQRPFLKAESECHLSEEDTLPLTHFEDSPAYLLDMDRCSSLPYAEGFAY
Chain of ETV1 (P50549 whole entry): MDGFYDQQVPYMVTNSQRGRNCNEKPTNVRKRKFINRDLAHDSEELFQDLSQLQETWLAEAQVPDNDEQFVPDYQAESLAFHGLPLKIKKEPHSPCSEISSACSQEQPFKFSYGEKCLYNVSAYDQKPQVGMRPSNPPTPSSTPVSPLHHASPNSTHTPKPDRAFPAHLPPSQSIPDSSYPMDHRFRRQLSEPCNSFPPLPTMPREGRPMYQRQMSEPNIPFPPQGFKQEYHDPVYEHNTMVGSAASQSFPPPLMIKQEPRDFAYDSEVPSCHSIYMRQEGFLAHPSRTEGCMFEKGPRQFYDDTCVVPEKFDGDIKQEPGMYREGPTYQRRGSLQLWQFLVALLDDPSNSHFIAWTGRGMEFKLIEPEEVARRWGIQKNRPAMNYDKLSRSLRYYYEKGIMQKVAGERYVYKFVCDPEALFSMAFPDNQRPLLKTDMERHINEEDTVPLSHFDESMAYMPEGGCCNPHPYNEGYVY
Chain of CRX (O43186 whole entry): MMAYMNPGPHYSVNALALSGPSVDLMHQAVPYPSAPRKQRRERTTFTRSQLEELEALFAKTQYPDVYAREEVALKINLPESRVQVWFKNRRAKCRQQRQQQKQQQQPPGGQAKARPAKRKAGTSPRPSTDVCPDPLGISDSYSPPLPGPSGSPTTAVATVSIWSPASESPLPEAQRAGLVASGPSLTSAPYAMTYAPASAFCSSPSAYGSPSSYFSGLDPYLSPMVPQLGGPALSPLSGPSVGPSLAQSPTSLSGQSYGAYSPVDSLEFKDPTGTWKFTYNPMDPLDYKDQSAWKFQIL
Chain of ELF1 (P32519 whole entry): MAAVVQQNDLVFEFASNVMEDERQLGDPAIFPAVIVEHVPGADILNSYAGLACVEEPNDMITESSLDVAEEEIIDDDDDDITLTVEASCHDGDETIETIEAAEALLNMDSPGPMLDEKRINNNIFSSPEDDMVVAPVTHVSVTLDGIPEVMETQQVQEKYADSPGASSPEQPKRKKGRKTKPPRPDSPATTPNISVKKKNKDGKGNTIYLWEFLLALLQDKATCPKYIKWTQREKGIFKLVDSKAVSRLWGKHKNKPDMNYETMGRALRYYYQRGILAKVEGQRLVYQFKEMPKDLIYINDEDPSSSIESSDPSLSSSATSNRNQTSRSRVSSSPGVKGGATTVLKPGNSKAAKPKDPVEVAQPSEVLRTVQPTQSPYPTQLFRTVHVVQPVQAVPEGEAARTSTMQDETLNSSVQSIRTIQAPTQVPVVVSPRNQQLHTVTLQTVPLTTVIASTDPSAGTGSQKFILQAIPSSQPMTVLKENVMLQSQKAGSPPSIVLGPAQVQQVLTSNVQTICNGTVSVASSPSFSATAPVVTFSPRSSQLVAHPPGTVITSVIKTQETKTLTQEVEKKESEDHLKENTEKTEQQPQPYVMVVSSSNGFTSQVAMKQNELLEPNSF
Chain of HSF1 (Q00613 whole entry): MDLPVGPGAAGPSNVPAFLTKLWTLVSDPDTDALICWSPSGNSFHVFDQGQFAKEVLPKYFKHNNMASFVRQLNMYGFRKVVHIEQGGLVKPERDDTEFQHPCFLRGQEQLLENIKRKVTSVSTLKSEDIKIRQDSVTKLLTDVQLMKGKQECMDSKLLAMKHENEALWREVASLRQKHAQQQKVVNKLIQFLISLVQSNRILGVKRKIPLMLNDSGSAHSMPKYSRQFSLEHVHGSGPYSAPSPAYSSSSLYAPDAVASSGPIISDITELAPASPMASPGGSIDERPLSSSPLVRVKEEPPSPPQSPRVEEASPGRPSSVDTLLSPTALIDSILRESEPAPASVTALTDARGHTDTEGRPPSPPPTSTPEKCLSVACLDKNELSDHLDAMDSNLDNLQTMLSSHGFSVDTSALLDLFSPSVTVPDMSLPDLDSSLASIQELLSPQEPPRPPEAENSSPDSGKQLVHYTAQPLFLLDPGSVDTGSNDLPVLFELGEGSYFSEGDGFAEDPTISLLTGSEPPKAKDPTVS
Chain of ELF4 (Q99607 whole entry): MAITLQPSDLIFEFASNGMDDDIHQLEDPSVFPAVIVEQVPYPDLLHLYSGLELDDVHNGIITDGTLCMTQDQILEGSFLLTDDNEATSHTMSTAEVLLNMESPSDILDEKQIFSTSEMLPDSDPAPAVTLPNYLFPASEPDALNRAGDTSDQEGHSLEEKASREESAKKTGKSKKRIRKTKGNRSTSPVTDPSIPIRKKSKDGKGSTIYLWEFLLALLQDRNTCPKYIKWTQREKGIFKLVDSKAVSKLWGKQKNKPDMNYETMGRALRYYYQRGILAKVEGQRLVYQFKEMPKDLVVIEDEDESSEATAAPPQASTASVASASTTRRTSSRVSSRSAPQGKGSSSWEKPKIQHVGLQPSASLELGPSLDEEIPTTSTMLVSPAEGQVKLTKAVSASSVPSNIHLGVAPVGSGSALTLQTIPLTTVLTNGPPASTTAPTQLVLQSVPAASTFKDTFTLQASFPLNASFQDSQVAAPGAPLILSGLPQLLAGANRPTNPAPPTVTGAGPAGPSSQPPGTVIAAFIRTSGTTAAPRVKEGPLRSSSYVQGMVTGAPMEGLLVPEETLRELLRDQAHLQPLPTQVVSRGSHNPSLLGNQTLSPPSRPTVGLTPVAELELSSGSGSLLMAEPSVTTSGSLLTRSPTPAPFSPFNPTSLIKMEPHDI

Turning to AAAGTT, the binding signal is 1.07 fold enrichment (6-mer frequency, TF over GST control) in experiment [1]; 1.05 fold enrichment (6-mer frequency, TF over GST control) in [2]; 1.13 fold enrichment (6-mer frequency, TF over GST control) in [3]; 1.02 fold enrichment (6-mer frequency, TF over GST control) in experiment [4]; 1.08 fold enrichment (6-mer frequency, TF over GST control) in experiment [5]; 1.1 fold enrichment (6-mer frequency, TF over GST control) in [6]. The binding signal is 1.07 fold enrichment (6-mer frequency, TF over GST control) in experiment [7]; 1.16 fold enrichment (6-mer frequency, TF over GST control) in [8]; 1.17 fold enrichment (6-mer frequency, TF over GST control) in experiment [9]; 1.01 fold enrichment (6-mer frequency, TF over GST control) in experiment [10]; 1.16 fold enrichment (6-mer frequency, TF over GST control) in experiment [11]; 1.43 fold enrichment (6-mer frequency, TF over GST control) in [12]. For the same sequence, the binding signal is 1.03 fold enrichment (6-mer frequency, TF over GST control) in experiment [13]; 1.14 fold enrichment (6-mer frequency, TF over GST control) in [14]; 1.19 fold enrichment (6-mer frequency, TF over GST control) in [15]; 1.1 fold enrichment (6-mer frequency, TF over GST control) in experiment [16]; 1.22 fold enrichment (6-mer frequency, TF over GST control) in experiment [17]; 1.07 fold enrichment (6-mer frequency, TF over GST control) in experiment [18].

These data come from paper PMC7862700, “An all-to-all approach to the identification of sequence-specific readers for epigenetic DNA modifications on cytosine”.
